Laboratory results from paper PMC7862700, “An all-to-all approach to the identification of sequence-specific readers for epigenetic DNA modifications on cytosine”.

What was measured:
Assay in all cases: DAPPL (digital affinity profiling via proximity ligation, sequencing); 10 mM Tris-HCl pH 7.5, 50 mM NaCl, 1 mM DTT, 4% glycerol, room temperature, 30 min; GST-TFs on glutathione beads, 16-mer random dsDNA library, 0.1% formaldehyde crosslink after washing; high values mean tight binding
FLI1 = target: T1, FLI1 (Homo sapiens, UniProt Q01543 1-452); settings: protein: recombinant; tags: N-terminal GST; dsDNA, one strand shown
T1 sequence: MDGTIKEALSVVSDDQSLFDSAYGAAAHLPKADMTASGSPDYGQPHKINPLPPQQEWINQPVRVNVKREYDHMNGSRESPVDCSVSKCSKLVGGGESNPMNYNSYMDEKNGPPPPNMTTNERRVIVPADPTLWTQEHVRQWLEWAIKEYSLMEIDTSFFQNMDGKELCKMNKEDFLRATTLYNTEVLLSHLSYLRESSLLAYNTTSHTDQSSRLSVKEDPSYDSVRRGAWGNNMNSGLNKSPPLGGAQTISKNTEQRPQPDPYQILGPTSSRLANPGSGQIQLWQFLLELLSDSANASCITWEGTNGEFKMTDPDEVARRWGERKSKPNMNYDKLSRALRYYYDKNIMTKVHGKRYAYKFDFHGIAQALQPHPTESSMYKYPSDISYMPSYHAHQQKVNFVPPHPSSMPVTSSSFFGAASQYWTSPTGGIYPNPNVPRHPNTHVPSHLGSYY
Summary of the method: (§1)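 GST fusions of human transcription factors were expressed in yeast and captured with glutathione beads. Once given DNA barcodes and pooled alongside a tag-only sample, they were incubated for 30 min at room temperature with 200 nmole of a random double-stranded 16-mer DNA library in Tris/NaCl/DTT/glycerol buffer, then washed, crosslinked (0.1% formaldehyde), proximity-ligated, PCR-amplified and sequenced on an Illumina NextSeq500. The binding signal of each hexamer is its read frequency for a factor divided by its frequency for the tag-only sample.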

ELK1 = target: T2, ELK1 (Homo sapiens, UniProt P19419 1-428); settings: protein: recombinant; tags: N-terminal GST; dsDNA, one strand shown
T2 sequence: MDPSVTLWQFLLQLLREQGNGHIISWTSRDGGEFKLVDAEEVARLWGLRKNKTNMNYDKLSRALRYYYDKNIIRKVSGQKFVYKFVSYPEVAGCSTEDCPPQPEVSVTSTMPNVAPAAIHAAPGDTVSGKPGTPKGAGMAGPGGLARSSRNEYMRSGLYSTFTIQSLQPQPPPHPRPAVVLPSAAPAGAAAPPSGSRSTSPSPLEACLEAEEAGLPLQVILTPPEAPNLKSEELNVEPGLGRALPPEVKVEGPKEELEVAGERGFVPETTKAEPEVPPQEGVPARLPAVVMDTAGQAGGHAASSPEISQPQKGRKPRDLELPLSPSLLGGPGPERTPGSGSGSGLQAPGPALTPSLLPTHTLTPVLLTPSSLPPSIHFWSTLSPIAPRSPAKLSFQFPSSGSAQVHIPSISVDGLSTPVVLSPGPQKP
Summary of the method: as §1

GABPA = target: T3, GABPA (Homo sapiens, UniProt Q06546 1-454); settings: protein: recombinant; tags: N-terminal GST; dsDNA, one strand shown
T3 sequence: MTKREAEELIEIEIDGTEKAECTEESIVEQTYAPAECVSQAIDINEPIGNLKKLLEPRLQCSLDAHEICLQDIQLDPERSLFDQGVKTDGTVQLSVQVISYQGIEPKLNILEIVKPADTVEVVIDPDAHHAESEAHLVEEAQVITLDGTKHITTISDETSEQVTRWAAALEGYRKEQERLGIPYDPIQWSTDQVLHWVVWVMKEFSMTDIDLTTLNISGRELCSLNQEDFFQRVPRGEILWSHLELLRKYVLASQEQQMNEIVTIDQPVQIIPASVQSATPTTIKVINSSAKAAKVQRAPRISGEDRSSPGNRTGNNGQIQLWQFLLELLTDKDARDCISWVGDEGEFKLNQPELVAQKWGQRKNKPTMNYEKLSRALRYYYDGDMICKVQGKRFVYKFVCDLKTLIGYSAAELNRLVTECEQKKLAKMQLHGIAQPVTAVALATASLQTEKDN
Summary of the method: as §1

ERG = target: T4, ERG (Homo sapiens, UniProt P11308 1-479); settings: protein: recombinant; tags: N-terminal GST; dsDNA, one strand shown
T4 sequence: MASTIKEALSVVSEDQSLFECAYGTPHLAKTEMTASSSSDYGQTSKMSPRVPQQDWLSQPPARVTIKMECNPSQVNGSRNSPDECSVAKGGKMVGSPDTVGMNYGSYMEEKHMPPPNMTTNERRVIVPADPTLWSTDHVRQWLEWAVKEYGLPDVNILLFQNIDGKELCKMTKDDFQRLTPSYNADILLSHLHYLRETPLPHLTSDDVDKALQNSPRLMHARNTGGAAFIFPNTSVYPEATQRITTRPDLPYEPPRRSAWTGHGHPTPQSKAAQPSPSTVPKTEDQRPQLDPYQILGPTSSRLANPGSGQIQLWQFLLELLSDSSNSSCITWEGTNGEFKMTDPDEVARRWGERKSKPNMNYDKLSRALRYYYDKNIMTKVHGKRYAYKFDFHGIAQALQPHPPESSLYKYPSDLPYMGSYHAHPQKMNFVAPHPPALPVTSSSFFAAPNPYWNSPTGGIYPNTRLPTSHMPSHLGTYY
Summary of the method: as §1

ELF1 = ELF1 (Homo sapiens, UniProt P32519 1-619); settings: protein: recombinant; tags: N-terminal GST; dsDNA, one strand shown
Chain of ELF1 (P32519 whole entry): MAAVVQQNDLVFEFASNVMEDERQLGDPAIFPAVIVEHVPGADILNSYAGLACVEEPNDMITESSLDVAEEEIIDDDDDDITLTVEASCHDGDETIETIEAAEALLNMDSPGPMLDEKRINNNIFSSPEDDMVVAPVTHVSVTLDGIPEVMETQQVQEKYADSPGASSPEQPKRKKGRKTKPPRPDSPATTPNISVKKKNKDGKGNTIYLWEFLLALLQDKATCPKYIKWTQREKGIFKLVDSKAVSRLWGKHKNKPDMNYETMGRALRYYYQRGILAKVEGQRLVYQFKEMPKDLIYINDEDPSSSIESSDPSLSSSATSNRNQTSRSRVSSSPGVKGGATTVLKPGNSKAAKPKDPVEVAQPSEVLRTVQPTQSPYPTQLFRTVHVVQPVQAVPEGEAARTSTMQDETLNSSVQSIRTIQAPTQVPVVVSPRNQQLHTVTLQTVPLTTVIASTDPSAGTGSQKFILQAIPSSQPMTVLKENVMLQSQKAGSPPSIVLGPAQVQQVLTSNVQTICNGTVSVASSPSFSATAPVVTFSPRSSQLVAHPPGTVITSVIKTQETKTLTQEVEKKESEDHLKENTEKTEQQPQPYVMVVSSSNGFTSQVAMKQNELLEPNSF
Summary of the method: as §1

EHF = target: T5, EHF (Homo sapiens, UniProt Q9NZC4 1-300); settings: protein: recombinant; tags: N-terminal GST; dsDNA, one strand shown
T5 sequence: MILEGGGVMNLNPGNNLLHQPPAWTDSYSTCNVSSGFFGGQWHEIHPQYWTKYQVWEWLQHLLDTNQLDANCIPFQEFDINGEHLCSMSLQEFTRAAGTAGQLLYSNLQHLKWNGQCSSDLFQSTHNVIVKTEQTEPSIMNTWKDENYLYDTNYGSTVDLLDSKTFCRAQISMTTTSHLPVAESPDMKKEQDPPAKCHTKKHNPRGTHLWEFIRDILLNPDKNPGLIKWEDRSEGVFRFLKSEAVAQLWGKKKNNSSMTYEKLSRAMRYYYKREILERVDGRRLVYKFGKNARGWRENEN
Summary of the method: as §1

SPI1 = SPI1 (Homo sapiens, UniProt P17947 1-270); settings: protein: recombinant; tags: N-terminal GST; dsDNA, one strand shown
Summary of the method: as §1

SPIB = SPIB (Homo sapiens, UniProt Q01892 1-262); settings: protein: recombinant; tags: N-terminal GST; dsDNA, one strand shown
Chain of SPIB (Q01892 whole entry): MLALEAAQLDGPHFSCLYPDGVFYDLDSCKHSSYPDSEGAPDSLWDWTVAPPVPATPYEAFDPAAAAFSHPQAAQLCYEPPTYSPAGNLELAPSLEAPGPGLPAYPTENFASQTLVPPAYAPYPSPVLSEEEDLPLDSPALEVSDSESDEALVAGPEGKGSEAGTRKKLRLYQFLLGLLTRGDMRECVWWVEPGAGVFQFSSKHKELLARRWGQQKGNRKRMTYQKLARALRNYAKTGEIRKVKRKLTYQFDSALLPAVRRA
Summary of the method: as §1

ELK3 = target: T6, ELK3 (Homo sapiens, UniProt P41970 1-407); settings: protein: recombinant; tags: N-terminal GST; dsDNA, one strand shown
T6 sequence: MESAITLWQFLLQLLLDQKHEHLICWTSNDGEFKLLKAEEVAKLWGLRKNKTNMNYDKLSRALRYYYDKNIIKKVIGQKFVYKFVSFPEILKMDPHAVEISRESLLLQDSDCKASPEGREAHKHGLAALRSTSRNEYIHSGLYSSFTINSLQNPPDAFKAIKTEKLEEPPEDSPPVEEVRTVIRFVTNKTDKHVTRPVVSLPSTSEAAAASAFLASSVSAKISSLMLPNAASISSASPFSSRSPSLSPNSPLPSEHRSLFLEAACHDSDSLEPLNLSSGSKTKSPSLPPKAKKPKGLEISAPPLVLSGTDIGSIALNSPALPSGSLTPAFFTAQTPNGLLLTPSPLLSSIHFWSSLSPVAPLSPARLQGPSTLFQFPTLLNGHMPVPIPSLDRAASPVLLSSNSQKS
Summary of the method: as §1

FEV = target: T7, FEV (Homo sapiens, UniProt Q99581 1-238); settings: protein: recombinant; tags: N-terminal GST; dsDNA, one strand shown
T7 sequence: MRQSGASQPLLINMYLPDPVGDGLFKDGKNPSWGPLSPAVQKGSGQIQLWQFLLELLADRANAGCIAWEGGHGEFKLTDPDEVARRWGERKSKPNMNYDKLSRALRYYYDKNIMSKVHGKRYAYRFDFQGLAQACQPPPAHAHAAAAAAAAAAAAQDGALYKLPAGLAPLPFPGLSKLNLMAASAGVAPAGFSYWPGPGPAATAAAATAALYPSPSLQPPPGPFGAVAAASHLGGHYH
Summary of the method: as §1

ETV5 = ETV5 (Homo sapiens, UniProt P41161 1-510); settings: protein: recombinant; tags: N-terminal GST; dsDNA, one strand shown
Chain of ETV5 (P41161 whole entry): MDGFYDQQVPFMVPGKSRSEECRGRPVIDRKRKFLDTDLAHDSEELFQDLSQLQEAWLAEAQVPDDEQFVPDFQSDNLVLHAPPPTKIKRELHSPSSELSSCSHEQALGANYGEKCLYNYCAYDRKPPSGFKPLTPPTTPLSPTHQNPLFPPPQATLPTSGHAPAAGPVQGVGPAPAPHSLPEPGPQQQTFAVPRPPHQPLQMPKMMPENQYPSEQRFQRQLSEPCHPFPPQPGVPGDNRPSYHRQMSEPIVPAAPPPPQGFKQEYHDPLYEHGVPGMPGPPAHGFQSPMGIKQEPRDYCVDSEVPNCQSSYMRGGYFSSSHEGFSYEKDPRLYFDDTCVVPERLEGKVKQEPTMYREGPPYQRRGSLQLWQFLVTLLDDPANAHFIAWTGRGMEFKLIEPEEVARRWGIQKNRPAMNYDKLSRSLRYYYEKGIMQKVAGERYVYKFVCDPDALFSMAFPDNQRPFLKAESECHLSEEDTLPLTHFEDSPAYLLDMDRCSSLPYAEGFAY
Summary of the method: as §1

HSF1 = HSF1 (Homo sapiens, UniProt Q00613 1-529); settings: protein: recombinant; tags: N-terminal GST; chain copies: 3; dsDNA, one strand shown
Chain of HSF1 (Q00613 whole entry): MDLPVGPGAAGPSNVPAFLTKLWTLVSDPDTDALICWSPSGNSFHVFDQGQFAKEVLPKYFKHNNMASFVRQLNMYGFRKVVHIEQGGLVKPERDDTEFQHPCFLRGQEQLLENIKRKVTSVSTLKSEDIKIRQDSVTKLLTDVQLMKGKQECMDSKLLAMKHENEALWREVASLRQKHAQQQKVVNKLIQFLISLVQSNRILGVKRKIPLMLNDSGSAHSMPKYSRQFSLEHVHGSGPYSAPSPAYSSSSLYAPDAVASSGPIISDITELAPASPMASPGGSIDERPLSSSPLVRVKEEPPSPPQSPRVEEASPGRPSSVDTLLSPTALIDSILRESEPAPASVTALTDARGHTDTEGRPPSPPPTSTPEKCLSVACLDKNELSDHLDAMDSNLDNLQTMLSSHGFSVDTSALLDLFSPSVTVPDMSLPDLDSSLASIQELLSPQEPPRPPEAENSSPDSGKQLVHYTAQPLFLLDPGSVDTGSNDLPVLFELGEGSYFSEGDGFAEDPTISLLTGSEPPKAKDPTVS
Summary of the method: as §1

SPIC = target: T8, SPIC (Homo sapiens, UniProt Q8N5J4 1-248); settings: protein: recombinant; tags: N-terminal GST; dsDNA, one strand shown
T8 sequence: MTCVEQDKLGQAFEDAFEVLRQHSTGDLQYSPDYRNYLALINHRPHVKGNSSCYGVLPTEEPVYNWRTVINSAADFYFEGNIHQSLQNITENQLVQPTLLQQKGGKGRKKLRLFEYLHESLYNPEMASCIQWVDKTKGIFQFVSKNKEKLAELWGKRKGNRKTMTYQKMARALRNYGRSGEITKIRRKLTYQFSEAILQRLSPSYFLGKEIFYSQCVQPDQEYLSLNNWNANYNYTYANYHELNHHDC
Summary of the method: as §1

ELF4 = ELF4 (Homo sapiens, UniProt Q99607 1-663); settings: protein: recombinant; tags: N-terminal GST; dsDNA, one strand shown
Chain of ELF4 (Q99607 whole entry): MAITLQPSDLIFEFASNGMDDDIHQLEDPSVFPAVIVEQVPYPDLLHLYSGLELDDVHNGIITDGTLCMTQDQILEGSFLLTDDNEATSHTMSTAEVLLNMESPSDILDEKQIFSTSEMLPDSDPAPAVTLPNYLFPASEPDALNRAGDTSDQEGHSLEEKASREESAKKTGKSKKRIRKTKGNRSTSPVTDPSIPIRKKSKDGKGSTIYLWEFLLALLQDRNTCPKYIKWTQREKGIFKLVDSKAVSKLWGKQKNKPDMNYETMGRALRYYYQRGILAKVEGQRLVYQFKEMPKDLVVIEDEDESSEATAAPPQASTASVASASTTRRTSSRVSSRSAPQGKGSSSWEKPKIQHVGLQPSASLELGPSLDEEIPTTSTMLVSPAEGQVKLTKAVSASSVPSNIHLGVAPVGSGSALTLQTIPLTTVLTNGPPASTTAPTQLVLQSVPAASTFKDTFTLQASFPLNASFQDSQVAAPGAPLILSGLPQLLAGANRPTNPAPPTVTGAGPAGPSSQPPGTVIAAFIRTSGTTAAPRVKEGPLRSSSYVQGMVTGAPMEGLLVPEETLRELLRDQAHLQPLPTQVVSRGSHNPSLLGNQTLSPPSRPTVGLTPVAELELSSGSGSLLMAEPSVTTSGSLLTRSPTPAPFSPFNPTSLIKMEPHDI
Summary of the method: as §1

ELK4 = target: T9, ELK4 (Homo sapiens, UniProt P28324-2 1-405); settings: protein: recombinant; tags: N-terminal GST; dsDNA, one strand shown
T9 sequence: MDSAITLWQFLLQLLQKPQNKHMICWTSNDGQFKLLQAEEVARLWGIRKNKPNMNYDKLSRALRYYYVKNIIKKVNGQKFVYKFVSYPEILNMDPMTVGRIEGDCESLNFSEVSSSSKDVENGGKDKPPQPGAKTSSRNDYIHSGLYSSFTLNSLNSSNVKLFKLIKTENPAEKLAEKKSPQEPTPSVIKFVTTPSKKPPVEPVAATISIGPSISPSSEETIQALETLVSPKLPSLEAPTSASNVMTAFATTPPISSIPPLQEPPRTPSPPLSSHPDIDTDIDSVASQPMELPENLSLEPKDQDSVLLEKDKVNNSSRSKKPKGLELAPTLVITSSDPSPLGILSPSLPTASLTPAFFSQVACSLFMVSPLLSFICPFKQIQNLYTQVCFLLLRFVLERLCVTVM
Summary of the method: as §1

ETV2 = target: T10, ETV2 (Homo sapiens, UniProt O00321 1-342); settings: protein: recombinant; tags: N-terminal GST; dsDNA, one strand shown
T10 sequence: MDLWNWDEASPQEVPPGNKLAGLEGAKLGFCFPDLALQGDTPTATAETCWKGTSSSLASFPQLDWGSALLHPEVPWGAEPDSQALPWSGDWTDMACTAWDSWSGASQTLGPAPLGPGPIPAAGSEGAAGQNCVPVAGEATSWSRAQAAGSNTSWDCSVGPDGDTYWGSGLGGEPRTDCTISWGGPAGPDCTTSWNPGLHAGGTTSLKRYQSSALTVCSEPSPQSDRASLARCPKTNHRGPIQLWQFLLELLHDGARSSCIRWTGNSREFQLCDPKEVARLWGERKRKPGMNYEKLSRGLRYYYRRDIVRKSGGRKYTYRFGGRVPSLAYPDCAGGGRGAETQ
Summary of the method: as §1

ELF3 = target: T11, ELF3 (Homo sapiens, UniProt P78545 1-371); settings: protein: recombinant; tags: N-terminal GST; dsDNA, one strand shown
T11 sequence: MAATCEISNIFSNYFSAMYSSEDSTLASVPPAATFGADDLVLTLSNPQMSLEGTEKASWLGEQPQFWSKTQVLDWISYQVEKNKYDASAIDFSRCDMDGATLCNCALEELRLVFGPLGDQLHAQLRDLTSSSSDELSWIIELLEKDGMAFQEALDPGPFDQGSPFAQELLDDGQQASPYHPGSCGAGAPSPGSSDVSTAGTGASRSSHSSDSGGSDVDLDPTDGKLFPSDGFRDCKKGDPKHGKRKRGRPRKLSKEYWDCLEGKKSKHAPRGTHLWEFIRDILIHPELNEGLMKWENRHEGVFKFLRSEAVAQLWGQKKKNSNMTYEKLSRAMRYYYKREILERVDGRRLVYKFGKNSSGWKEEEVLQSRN
Summary of the method: as §1

CRX = CRX (Homo sapiens, UniProt O43186 1-299); settings: protein: recombinant; tags: N-terminal GST; dsDNA, one strand shown
Chain of CRX (O43186 whole entry): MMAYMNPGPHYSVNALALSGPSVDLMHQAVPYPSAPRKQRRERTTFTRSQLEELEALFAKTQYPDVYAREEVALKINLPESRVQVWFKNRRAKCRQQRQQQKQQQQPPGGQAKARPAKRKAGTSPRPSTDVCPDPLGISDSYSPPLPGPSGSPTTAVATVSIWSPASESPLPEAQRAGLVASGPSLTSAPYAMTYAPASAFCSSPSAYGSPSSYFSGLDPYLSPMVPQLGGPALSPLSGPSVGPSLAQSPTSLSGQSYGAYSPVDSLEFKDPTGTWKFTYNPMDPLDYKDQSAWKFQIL
Summary of the method: as §1

ETV1 = ETV1 (Homo sapiens, UniProt P50549 1-477); settings: protein: recombinant; tags: N-terminal GST; dsDNA, one strand shown
Chain of ETV1 (P50549 whole entry): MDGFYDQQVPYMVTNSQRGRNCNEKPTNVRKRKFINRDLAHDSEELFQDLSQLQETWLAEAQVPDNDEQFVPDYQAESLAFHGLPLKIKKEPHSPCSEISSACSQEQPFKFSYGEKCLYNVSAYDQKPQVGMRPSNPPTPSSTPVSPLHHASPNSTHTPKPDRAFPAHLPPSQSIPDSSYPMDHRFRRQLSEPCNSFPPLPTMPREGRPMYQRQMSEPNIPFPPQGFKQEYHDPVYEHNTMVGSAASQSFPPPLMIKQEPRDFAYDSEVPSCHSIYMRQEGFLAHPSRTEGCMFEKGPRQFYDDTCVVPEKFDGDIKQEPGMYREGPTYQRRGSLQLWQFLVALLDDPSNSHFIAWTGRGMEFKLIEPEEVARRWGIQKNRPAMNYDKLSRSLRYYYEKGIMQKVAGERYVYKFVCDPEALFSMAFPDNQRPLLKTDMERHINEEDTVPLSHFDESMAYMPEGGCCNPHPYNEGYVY
Summary of the method: as §1

## CCCATT
FLI1
  binding signal: 1.36 fold enrichment (6-mer frequency, TF over GST control)
ELK1
  binding signal: 1.25 fold enrichment (6-mer frequency, TF over GST control)
GABPA
  binding signal: 1.46 fold enrichment (6-mer frequency, TF over GST control)
ERG
  binding signal: 1.41 fold enrichment (6-mer frequency, TF over GST control)
ELF1
  binding signal: 1.39 fold enrichment (6-mer frequency, TF over GST control)
EHF
  binding signal: 1.24 fold enrichment (6-mer frequency, TF over GST control)
SPI1
  binding signal: 1.47 fold enrichment (6-mer frequency, TF over GST control)
SPIB
  binding signal: 1.27 fold enrichment (6-mer frequency, TF over GST control)
ELK3
  binding signal: 1.41 fold enrichment (6-mer frequency, TF over GST control)
FEV
  binding signal: 1.28 fold enrichment (6-mer frequency, TF over GST control)
ETV5
  binding signal: 1.38 fold enrichment (6-mer frequency, TF over GST control)
HSF1
  binding signal: 1.15 fold enrichment (6-mer frequency, TF over GST control)
SPIC
  binding signal: 1.43 fold enrichment (6-mer frequency, TF over GST control)
ELF4
  binding signal: 1.23 fold enrichment (6-mer frequency, TF over GST control)
ELK4
  binding signal: 1.26 fold enrichment (6-mer frequency, TF over GST control)
ETV2
  binding signal: 1.56 fold enrichment (6-mer frequency, TF over GST control)
ELF3
  binding signal: 1.22 fold enrichment (6-mer frequency, TF over GST control)
CRX
  binding signal: 1.19 fold enrichment (6-mer frequency, TF over GST control)
ETV1
  binding signal: 1.25 fold enrichment (6-mer frequency, TF over GST control)
